Results filed as inconclusive are left out. Calls of active or inactive are those of the source. Calls come from the whole dose curve; as a rule, active = well fitted cell-killing curve with a large enough effect in the repeat runs; inconclusive = weak or mixed curves; inactive = no such curve, though single readings can be large or run the other way.
Assay: qHTS assay to identify small molecule agonists of the peroxisome proliferator-activated receptor delta (PPARd) signaling pathway - cell viability counter screen (AID 743211); note: nearly all actives have a fitted effect of over 55% in size
Details: PPARd-bla HEK293H viability, CellTiter-Glo luminescence, 17 h; series mostly up to 62.6 µM; activity change, negative = cytotoxicity: at the top concentration
From the text: U.S. Tox21 Program National Center for Advancing Translational Sciences [NCATS] NIH Chemical Genomics Center [NCGC] U.S. Environmental Protection Agency [EPA] National Institutes of Environmental Health Sciences [NIEHS] National Toxicology Program [NTP] U.S. Food and Drug Administration [FDA] Tox21 Assay Overview: The peroxisome proliferator-activated receptors (PPARs) are lipid-activated transcription factors of the nuclear receptor superfamily with three distinct subtypes namely PPAR alpha, PPAR delta (PPARd) and PPAR gamma. All these subtypes heterodimerizes with Retinoid X receptor (RXR) and have different physiological functions. […] To identify the compounds that activate PPAR-delta signaling, GeneBLAzer PPAR delta UAS-bla HEK293H cell line (Invitrogen, Carlsbad, CA, USA) containing a beta-lactamase reporter gene under the control of an Upstream Activator Sequence (UAS) was used to screen the Tox21 compound library. The cytotoxicity of the Tox21 compound library against the PPARd-bla cell line was tested in parallel by measuring the cell viability using CellTiter-Glo assay (Promega, Madison, WI) in the same wells.
Tox21 Assay Protocol Summary: PPARd-bla cells were dispensed at 3000 cells/6uL/well in 1536-well black wall/clear bottom plates using a Multidrop Combi (Thermo Fisher Scientific, Waltham, MA) dispenser. After the assay plates were incubated at 37 C and 5% CO2 for 5 h, 23 nL of compounds dissolved in DMSO, positive controls or DMSO only was transferred to the assay plate by a Pintool station (Kalypsys, San Diego, CA). The assay plates were incubated at 37C for 17 h. After 1 uL of LiveBLAzerTM B/G FRET substrate was added using a Bioraptr Flying Reagent Dispenser (FRD) workstation (Beckman Coulter, Indianapolis, IN, USA), the plates were incubated at room temperature for 2 h, and fluorescence intensity was measured by an Envision plate reader (PerkinElmer, Shelton, CT). For cell viability readout that measures cytotoxicity, 3 ul/well of CellTiter-Glo reagent was added into the assay plates using a Bioraptr FRD. After 30 min incubation at room temperature, the luminescence intensity in the plates was measured using a ViewLux plate reader (PerkinElmer).
% is set by controls: 0 for no effect and ±100 for the full control effect.

| Structure (SMILES) | activity change, negative = cytotoxicity |
| --- | --- |
| Cc1ccc(-c2ncc(Cl)cc2-c2ccc(S(C)(=O)=O)cc2)cn1 | 4.88% (inactive) |
| CC(=O)N1C[C@H](O)C[C@H]1C(=O)O | 5.11% (inactive) |
| Nc1ccn([C@@H]2O[C@H](CO)[C@@H](O)C2(F)F)c(=O)n1 | 9.66% (inactive) |
| CCN1C=CN(C)C1C (stereo not given) | 8.51% [at 81.1 µM] (inactive) |
| CC[N+](C)(CC)CCOC(=O)C1c2ccccc2Oc2ccccc21 | 0.178% (inactive) |
| CO[Si](C)(OC)c1ccccc1 | 2.56% (inactive) |
| O=C(O)CNC(=O)c1ccc(CO)o1 | -0.288% (inactive) |
| CCCCCC(=O)OCCc1ccccc1 | 4.56% (inactive) |
| [Ca+2] | -8.89% (inactive) |
| Cc1ccc(C(=O)c2ccc(CC(=O)O)n2C)cc1 | 1.68% (inactive) |
| C=C[Si](OC(C)=O)(OC(C)=O)OC(C)=O | -0.711% (inactive) |
| Cc1ccnc(NS(=O)(=O)c2ccc(N)cc2)n1 | 8.43% (inactive) |
| CCCCc1nc(Cl)c(CO)n1Cc1ccc(-c2ccccc2-c2nn[nH]n2)cc1 | 1.09% (inactive) |
| COCCOC[C@H](CC1(C(=O)NC2CCC(C(=O)O)CC2)CCCC1)C(=O)Oc1ccc2c(c1)CCC2 (stereo not given in full) | 0.185% (inactive) |
| CCO[Si](OCC)(OCC)c1ccccc1 | 1.1% (inactive) |
| c1ccc2sc(SN3CCOCC3)nc2c1 | 2.82% (inactive) |
| CNC(=O)Nc1ccc(Cl)c(Cl)c1 | -0.0797% (inactive) |
| C[N+](C)(CCOc1ccccc1)Cc1cccs1 | -5.04% (inactive) |
| CO[C@@]1(NC(=O)C(C(=O)O)c2ccc(O)cc2)C(=O)N2C(C(=O)O)=C(CSc3nnnn3C)CO[C@@H]21 (stereo not given in full) | 7.79% (inactive) |
| CC/C=C\CCOC(C)OCC (stereo not given) | -0.915% (inactive) |

| Structure (SMILES) | activity change, negative = cytotoxicity |
| --- | --- |
| C=CCOCC(O)CO (stereo not given) | -0.737% (inactive) |
| CN(C)C(=O)Oc1cccc([N+](C)(C)C)c1 | 6.9% (inactive) |
| O=C(c1ccccc1O)c1ccccc1O | -4.32% (inactive) |
| CCCCCCC1CCC(=O)O1 (stereo not given) | 5.25% [at 81.1 µM] (inactive) |
| CC1=NN(c2cc(S(=O)(=O)O)ccc2Cl)C(=O)C1N=Nc1ccccc1 (stereo not given) | 2.09% (inactive) |
| COc1cc(C)nc(-n2nc(C)cc2OC)n1 | -7.6% (inactive) |
| O=CN(CCO)CCO | -0.672% (inactive) |
| CO/N=C(\C(=O)N[C@@H]1C(=O)N2C(C(=O)O)=C(CSc3nc(=O)c(O)nn3C)CS[C@H]12)c1csc(N)n1 | 0.71% (inactive) |
| CNCC(O)c1ccc(O)c(O)c1 (stereo not given) | -4.42% (inactive) |
| NS(=O)(=O)Cc1noc2ccccc12 | 11.6% (inactive) |
| Clc1cc(Cl)c(Cl)nc1Cl | -2.65% (inactive) |
| CC(CO)(CO)[N+](=O)[O-] | -6.75% (inactive) |
| CC(=O)OCC(=O)[C@@]1(O)[C@H](C)C[C@H]2[C@@H]3CCC4=CC(=O)C=C[C@]4(C)[C@@]3(F)[C@@H](O)C[C@@]21C | 1.26% (inactive) |
| CCOc1ccc2nc(S(N)(=O)=O)sc2c1 | 4.16% (inactive) |
| COC(=O)C1=C(C)NC(C)=C(C(=O)OC(C)C)C1c1cccc2nonc12 (stereo not given) | 0.546% (inactive) |
| NC(=O)NC1N=C([O][Al])NC1=O (stereo not given) | 8.76% (inactive) |
| CCCOC(=O)CC | 9.42% (inactive) |
| CC(=O)O[C@@]12CO[C@@H]1C[C@H](O)[C@@]1(C)C(=O)[C@H](O)C3=C(C)[C@@H](OC(=O)[C@H](O)[C@@H](NC(=O)OC(C)(C)C)c4ccccc4)C[C@@](O)([C@@H](OC(=O)c4ccccc4)[C@H]21)C3(C)C | 1.26% (inactive) |
| O=C(CO)[C@@H](O)[C@H](O)[C@@H](O)CO | 10.8% (inactive) |
| CCCCCCCCCCCCSC | -1.66% (inactive) |
